Data: PubChem BioAssay (NCI)
Compounds without any hit were thinned out: in the full panel of roughly 83,000, 20% have a hit.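 Growth was measured after 48 h exposure to one concentration of compound in 96-well plates. Values under 10 count as active.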 The source made the active and inactive calls.

The compounds below were run on SW-620 colon (assay: NCI-60 one-dose screen, 48 h (100 = growth as untreated, 0 = no growth, -100 = all killed)). Details: 10 µM.

SMILES	growth
O=C(Nc1cccc(C(F)(F)F)c1)c1cncc(C#Cc2cnc3cccnn23)c1	34.3% (inactive)
CCOc1ccc(/C=N/NC(=O)Cn2nc(Cc3ccccc3)c3onc(C)c3c2=O)cc1	43.3% (inactive)
COc1cc(/C=C/C(=O)c2ccc(C(F)(F)F)cc2)ccc1Oc1nc(Nc2ccc(F)cc2)nc(N(C)C)n1	50.2% (inactive)
CC(=O)c1cc(C(=O)N2c3ccccc3Sc3ccccc32)n2ccc(C)cc12	25.6% (inactive)
CC1(C)CC[C@]2(C(=O)N3CCOCC3)CC[C@]3(C)C(=CC[C@@H]4[C@@]5(C)CC[C@H](NCO)C(C)(C)[C@@H]5CC[C@]43C)[C@H]2C1	-88.8% (active)
COC[C@@H](CC(C)C)N=C1NC(=O)/C(=C/c2ccc3ncsc3c2)N1	5.92% (active)
CN1CCN(Cc2ccc(C(=O)Nc3cccc(Nc4ccc5c(O)cccc5n4)c3)cc2C(F)(F)F)CC1	-84% (active)
O=C(Nc1nc2ccc([N+](=O)[O-])cc2s1)Nc1ccccc1I	7.65% (active)
CN1CCCN(Cc2ccc(C(=O)Nc3cccc(Nc4ccc5cc(O)ccc5n4)c3)cc2C(F)(F)F)CC1	-25.8% (active)
COc1ccc(N2N=C(c3ccc4c(c3)OCCO4)CC2c2cccc(NC(=O)CCCNS(=O)(=O)c3ccc(F)cc3)c2)cc1 (stereo not drawn)	95.2% (inactive)
CC(=O)Nc1ccc(-n2cnc3cc(-c4ccc(O)cc4)ccc32)cc1F	28.2% (inactive)
O=C1NC(=NC2CCCCCC2)N/C1=C\c1ccc2ncoc2c1	11.3% (inactive)
COC1=C[C@@]23CCC(=O)N2CCc2cc4c(cc2[C@H]3[C@H]1OC(=O)C(C)(C)O)OCO4	105% (inactive)
